# Measured values: ChEMBL document CHEMBL1961873, “Compounds: GSK PKIS; Assays: Nanosyn kinase panel” (2012)
# What was measured:
# [1] = target: Fibroblast growth factor receptor 4 (Homo sapiens) (UniProt P22455); settings: at 1 µM;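 further: reported figure is the averaged percent inhibition of FGFR4, from the GSK PKIS kinase screening panel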
# [2] = target: Tyrosine-protein kinase Fgr (Homo sapiens) (UniProt P09769); settings: at 0.1 µM
# [3] = target: Tyrosine-protein kinase Fgr (Homo sapiens) (UniProt P09769); settings: at 1 µM
# [4] = target: Vascular endothelial growth factor receptor 1 (Homo sapiens) (UniProt P17948); settings: at 0.1 µM
# [5] = target: Vascular endothelial growth factor receptor 1 (Homo sapiens) (UniProt P17948); settings: at 1 µM
# [6] = target: Receptor-type tyrosine-protein kinase FLT3 (Homo sapiens) (UniProt P36888); settings: at 0.1 µM
# [7] = target: Receptor-type tyrosine-protein kinase FLT3 (Homo sapiens) (UniProt P36888); settings: at 1 µM
# [8] = test system: T1, Receptor-type tyrosine-protein kinase FLT3 (Homo sapiens), P36888 [D835Y]; settings: at 0.1 µM
# T1 sequence (whole entry): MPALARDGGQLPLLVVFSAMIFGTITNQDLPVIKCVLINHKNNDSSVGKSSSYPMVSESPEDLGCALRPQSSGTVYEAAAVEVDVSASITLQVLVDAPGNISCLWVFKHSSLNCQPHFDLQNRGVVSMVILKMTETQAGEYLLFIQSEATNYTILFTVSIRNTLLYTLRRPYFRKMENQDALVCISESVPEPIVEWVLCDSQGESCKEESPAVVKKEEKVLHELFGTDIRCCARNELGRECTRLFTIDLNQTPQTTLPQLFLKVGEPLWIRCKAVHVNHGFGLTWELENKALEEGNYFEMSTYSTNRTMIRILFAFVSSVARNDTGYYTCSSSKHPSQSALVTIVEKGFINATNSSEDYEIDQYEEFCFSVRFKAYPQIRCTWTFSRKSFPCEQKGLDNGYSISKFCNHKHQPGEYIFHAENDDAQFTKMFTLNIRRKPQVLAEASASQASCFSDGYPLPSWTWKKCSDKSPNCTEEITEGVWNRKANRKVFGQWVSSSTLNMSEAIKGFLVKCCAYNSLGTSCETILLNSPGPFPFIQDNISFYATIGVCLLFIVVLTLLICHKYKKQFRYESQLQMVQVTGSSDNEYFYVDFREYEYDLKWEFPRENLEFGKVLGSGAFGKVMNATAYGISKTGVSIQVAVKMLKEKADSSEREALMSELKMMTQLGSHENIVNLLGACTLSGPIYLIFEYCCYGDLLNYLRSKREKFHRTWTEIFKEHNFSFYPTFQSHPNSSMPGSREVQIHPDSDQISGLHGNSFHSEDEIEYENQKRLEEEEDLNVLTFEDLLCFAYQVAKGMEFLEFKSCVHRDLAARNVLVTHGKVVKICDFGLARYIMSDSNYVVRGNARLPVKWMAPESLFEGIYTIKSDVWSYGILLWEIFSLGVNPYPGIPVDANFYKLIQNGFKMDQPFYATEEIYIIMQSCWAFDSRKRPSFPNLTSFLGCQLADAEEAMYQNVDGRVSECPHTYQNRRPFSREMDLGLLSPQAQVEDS
# [9] = target: Non-receptor tyrosine-protein kinase TYK2 (Homo sapiens) (UniProt P29597); settings: at 1 µM;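 further: values are mean percent inhibition of TYK2 kinase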
# [10] = target: T2, Tyrosine-protein kinase receptor TYRO3 (Homo sapiens) (UniProt Q06418); settings: at 0.1 µM
# T2 sequence (whole entry): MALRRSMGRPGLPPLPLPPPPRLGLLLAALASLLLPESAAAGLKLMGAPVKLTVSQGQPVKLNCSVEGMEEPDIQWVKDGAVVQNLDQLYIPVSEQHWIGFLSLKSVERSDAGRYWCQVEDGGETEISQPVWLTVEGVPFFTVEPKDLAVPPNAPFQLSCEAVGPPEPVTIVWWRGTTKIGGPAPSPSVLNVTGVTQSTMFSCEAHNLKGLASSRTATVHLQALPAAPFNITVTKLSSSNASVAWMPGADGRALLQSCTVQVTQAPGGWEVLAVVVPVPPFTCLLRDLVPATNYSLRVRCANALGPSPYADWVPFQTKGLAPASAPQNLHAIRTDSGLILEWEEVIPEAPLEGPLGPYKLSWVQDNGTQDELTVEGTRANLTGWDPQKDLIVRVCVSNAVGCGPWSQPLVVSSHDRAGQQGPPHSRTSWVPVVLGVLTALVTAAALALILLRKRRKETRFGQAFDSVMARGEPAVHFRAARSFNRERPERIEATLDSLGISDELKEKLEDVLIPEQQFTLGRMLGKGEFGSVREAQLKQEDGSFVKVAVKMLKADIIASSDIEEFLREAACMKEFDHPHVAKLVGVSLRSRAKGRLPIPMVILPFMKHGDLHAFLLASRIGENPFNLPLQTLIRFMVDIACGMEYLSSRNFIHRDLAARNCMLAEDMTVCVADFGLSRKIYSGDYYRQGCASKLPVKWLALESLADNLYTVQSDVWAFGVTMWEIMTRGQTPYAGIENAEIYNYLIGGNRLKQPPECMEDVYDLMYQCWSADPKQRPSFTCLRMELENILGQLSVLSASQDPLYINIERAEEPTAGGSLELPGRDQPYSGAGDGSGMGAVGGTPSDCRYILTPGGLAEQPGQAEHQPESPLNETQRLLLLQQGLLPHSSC
# [11] = target: T2, Tyrosine-protein kinase receptor TYRO3 (Homo sapiens); settings: at 1 µM
# [12] = target: Tyrosine-protein kinase Yes (Homo sapiens) (UniProt P07947); settings: at 0.1 µM
# [13] = target: Tyrosine-protein kinase Yes (Homo sapiens) (UniProt P07947); settings: at 1 µM
# [14] = target: T3, Tyrosine-protein kinase ZAP-70 (Homo sapiens) (UniProt P43403); settings: at 0.1 µM
# T3 sequence (whole entry): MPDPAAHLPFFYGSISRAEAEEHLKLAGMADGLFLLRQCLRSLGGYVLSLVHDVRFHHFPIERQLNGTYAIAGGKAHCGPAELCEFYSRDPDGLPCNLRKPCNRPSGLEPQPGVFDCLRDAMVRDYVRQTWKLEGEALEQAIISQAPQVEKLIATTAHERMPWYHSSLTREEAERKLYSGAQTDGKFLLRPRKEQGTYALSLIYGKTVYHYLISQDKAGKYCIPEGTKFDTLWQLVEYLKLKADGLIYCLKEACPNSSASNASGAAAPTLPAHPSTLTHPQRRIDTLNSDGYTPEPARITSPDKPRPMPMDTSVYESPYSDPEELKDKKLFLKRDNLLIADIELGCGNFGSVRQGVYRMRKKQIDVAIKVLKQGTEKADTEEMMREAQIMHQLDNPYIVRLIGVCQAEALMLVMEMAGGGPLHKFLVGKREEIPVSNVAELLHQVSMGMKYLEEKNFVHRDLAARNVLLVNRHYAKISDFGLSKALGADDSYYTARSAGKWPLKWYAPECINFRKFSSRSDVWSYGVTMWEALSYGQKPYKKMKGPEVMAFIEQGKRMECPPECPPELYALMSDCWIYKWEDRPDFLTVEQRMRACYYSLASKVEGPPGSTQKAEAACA
# [15] = target: T3, Tyrosine-protein kinase ZAP-70 (Homo sapiens); settings: at 1 µM
# [16] = target: Serine/threonine-protein kinase B-raf (Homo sapiens) (UniProt P15056); settings: at 0.1 µM
# [17] = target: Serine/threonine-protein kinase B-raf (Homo sapiens) (UniProt P15056); settings: at 1 µM
# [18] = test system: Serine/threonine-protein kinase B-raf (Homo sapiens), P15056 [V600E]; settings: at 0.1 µM
# [19] = test system: Serine/threonine-protein kinase B-raf (Homo sapiens), P15056 [V600E]; settings: at 1 µM
# [20] = target: RAF proto-oncogene serine/threonine-protein kinase (Homo sapiens) (UniProt P04049); settings: at 0.1 µM;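 further: values are mean CRAF kinase inhibition from profiling of the GSK Published Kinase Inhibitor Set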
# Sequence of RAF proto-oncogene serine/threonine-protein kinase (Homo sapiens) (P04049 whole entry): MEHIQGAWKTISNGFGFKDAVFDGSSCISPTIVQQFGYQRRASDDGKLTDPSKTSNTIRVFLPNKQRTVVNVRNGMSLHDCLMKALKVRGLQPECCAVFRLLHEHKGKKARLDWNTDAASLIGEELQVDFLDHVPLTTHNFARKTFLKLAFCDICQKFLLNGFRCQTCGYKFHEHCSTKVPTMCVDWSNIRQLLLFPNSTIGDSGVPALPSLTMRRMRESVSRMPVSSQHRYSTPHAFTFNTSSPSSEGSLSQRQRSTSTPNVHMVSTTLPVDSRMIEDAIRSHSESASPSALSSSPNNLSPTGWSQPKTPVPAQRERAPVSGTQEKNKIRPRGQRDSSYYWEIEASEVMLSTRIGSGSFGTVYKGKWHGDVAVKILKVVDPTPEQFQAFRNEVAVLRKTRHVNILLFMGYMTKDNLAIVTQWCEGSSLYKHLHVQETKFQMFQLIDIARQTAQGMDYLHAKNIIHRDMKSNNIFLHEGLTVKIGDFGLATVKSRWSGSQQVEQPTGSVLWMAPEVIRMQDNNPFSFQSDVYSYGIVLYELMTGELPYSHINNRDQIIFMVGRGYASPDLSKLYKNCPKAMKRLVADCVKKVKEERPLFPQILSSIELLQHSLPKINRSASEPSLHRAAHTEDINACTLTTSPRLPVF
# Sequence of Fibroblast growth factor receptor 4 (Homo sapiens) (P22455 22-802 limits assumed): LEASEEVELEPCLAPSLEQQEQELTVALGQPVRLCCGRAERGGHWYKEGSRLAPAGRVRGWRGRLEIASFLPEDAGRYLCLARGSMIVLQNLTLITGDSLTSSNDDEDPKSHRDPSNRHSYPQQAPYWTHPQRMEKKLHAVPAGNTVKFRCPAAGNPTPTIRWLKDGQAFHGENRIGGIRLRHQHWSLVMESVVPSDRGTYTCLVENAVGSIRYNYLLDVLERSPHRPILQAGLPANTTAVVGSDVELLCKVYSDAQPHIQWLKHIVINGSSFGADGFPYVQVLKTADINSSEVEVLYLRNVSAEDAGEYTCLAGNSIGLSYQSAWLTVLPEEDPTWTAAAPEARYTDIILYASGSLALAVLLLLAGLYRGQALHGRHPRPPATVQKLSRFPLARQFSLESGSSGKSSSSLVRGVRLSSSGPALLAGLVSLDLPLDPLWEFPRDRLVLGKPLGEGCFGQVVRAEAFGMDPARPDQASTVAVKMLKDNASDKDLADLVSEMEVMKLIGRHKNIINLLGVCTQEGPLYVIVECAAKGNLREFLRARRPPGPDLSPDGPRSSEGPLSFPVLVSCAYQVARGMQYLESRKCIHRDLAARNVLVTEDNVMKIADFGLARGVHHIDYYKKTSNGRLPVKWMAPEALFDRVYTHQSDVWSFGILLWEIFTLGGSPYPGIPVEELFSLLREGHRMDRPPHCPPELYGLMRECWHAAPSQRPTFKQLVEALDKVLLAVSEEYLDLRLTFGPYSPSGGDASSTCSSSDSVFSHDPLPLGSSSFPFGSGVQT
# Sequence of Tyrosine-protein kinase Fgr (Homo sapiens) (P09769 2-529 limits assumed): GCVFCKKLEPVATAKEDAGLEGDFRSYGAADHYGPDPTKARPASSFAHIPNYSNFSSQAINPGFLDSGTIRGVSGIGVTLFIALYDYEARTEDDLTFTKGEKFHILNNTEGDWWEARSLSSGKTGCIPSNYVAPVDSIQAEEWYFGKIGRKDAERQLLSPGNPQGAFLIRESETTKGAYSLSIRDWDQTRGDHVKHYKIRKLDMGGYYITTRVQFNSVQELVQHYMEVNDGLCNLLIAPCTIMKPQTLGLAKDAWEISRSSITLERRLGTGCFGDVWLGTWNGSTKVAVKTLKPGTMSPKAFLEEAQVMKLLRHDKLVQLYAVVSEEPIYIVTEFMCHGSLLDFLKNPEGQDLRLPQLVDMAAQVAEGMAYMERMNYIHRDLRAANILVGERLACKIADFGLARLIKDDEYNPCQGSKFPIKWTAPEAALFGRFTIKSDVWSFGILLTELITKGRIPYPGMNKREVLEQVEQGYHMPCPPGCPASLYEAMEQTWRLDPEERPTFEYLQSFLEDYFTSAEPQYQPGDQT
# Sequence of Serine/threonine-protein kinase B-raf (Homo sapiens), P15056 [V600E] (P15056 whole entry V600E): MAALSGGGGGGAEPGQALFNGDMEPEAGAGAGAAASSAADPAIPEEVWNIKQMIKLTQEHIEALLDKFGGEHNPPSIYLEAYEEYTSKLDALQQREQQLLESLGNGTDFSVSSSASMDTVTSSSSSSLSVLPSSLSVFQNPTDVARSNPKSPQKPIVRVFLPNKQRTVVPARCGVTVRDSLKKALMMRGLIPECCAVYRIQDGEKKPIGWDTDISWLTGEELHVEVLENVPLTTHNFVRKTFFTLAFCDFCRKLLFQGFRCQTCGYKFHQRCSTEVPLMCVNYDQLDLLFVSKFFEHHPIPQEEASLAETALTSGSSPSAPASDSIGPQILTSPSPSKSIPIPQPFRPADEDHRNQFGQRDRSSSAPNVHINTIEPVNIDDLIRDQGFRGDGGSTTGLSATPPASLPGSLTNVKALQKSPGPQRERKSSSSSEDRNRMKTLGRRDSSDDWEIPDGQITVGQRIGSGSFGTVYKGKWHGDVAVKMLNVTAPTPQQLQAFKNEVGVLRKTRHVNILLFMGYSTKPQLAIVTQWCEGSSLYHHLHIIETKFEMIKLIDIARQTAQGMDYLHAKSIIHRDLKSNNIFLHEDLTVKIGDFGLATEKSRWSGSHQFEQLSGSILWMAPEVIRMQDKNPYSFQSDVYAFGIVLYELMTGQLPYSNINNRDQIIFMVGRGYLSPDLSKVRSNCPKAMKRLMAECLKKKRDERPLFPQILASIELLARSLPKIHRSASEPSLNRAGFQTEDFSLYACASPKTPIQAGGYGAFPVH
# Sequence of Vascular endothelial growth factor receptor 1 (Homo sapiens) (P17948 whole entry): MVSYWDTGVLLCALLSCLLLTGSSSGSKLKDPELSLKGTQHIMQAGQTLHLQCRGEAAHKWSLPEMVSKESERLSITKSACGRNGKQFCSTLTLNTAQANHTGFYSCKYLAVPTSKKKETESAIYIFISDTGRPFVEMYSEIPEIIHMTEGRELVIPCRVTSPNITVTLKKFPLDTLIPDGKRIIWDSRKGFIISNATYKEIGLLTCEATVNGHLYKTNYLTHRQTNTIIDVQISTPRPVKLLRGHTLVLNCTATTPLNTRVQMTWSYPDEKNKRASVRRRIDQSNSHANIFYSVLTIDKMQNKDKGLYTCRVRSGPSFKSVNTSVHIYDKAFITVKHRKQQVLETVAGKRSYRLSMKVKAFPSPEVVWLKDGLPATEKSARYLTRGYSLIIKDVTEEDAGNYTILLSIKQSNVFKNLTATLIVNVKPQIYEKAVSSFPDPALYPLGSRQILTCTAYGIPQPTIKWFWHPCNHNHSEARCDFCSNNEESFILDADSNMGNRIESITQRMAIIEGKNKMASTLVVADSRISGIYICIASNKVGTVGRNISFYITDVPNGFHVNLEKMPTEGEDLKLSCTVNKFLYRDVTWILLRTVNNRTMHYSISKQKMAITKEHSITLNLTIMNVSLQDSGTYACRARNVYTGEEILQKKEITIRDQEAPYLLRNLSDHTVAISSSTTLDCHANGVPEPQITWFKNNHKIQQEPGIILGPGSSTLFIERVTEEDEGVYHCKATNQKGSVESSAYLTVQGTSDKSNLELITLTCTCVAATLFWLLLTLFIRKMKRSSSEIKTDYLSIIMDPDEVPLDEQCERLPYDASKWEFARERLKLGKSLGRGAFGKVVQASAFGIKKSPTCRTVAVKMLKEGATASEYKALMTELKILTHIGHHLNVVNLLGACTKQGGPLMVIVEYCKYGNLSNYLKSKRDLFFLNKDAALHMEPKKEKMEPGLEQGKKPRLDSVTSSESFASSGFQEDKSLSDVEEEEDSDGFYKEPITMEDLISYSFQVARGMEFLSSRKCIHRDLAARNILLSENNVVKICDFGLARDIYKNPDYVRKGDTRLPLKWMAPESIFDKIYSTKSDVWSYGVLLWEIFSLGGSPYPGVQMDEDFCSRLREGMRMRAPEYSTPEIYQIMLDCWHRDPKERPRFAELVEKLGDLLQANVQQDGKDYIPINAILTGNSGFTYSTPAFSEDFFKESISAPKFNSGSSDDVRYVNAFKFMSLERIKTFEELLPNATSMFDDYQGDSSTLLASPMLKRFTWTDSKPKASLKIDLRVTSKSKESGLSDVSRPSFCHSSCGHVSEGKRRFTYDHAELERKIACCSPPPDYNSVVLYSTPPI
# Sequence of Tyrosine-protein kinase Yes (Homo sapiens) (P07947 2-543 limits assumed): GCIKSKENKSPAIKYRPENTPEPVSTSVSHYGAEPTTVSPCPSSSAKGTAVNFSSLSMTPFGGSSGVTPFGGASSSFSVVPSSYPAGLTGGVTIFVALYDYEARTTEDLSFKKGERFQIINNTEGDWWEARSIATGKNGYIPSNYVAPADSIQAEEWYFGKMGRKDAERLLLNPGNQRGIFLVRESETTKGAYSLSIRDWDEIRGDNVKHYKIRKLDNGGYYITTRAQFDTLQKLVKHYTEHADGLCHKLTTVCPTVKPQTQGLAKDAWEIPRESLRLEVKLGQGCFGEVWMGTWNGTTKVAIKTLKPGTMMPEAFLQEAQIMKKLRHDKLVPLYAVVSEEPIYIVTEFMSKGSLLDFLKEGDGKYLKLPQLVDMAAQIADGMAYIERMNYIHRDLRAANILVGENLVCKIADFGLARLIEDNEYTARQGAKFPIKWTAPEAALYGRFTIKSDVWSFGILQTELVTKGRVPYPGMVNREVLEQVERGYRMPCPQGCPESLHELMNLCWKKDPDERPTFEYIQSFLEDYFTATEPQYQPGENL
# Sequence of Serine/threonine-protein kinase B-raf (Homo sapiens) (P15056 whole entry): as the sequence (P15056 whole entry V600E) above, with E600V counted along it
SMILES,inhibition [1],inhibition [2],inhibition [3],inhibition [4],inhibition [5],inhibition [6],inhibition [7],inhibition [8],inhibition [9],inhibition [10],inhibition [11],inhibition [12],inhibition [13],inhibition [14],inhibition [15],inhibition [16],inhibition [17],inhibition [18],inhibition [19],inhibition [20]
Cc1ccc(C(=O)NC(C)C)cc1-c1ccc(C(=O)NCC2CC2)cc1,0.47%,-1.7%,-1.1%,0.43%,-1.81%,-4.25%,-1.66%,-1.15%,2.94%,-2.22%,-0.5%,-0.21%,-0.56%,-5.65%,-1.41%,-3.13%,-5.03%,-4.24%,-2.75%,-1.46%
Fc1ccc(-c2ncn(C3CCNCC3)c2-c2ccnc(Oc3ccc(Oc4ccccc4)cc3)n2)cc1,3.31%,-0.13%,4.83%,-0.48%,3.29%,2.97%,1.85%,-3.32%,-3.59%,1.47%,2.08%,0.21%,4.26%,0.95%,0.36%,6.4%,11.6%,4.03%,8.67%,1.44%
COc1cc2ncn(-c3cc(OCCc4ccccc4)c(C(N)=O)s3)c2cc1OC,2%,-0.62%,7.7%,1.49%,4.71%,0.81%,7.46%,0.74%,-2.99%,0.78%,0.83%,1.03%,4.7%,0.43%,0.59%,3.24%,3.36%,3.25%,3.42%,0.38%
CN(C)CCCNc1nccc(-c2c(-c3ccc(F)cc3)nn3cc(C(F)(F)F)ccc23)n1,-0.45%,1.41%,9.12%,0.51%,1.19%,0.5%,4.18%,-2.41%,-0.14%,1.1%,1.35%,0.79%,-0.45%,-2.33%,-4.78%,2.11%,2.24%,2.52%,2.19%,3.17%
CCS(=O)(=O)c1ccc(OC)c(Nc2ncc(-c3cccc(-c4ccccc4F)c3)o2)c1,16.3%,11.9%,52.1%,24.9%,68.4%,6.25%,30%,5.31%,1.31%,3.28%,19.6%,25.7%,73%,1.06%,-0.05%,1.09%,1.46%,0.74%,1.89%,-0.07%
COc1cc2ncn(-c3cc(OCc4ccccc4C(F)(F)F)c(C(C)=O)s3)c2cc1OC,0.4%,3.6%,6.26%,1.7%,1.67%,1.77%,5.32%,1.44%,-0.07%,1.52%,2.25%,2.59%,6.19%,-0.08%,-3.94%,5.13%,5.83%,4.21%,4.4%,-0.73%
